Drawing on PubChem BioAssay AID588727 (Southern Research Specialized Biocontainment Screening …, 2011), this text covers inhibition for 28 compounds.

About 450 (0.13%) of roughly 350,000 compounds were called active. A selection follows. Entries with a potency or affinity are not part of this list. A number with no mark means an inactive call. The rule behind the calls is not given here.

Usually inhibition stands for the share of the control response that was lost under treatment.

This test in a line: inhibitors of VEEV TC-83 cytopathic effect, confirmation, Vero cells (AID 588727). The conditions noted are these: VEEV TC-83 cytopathic effect inhibition, at 20 µM; hits give high values unless noted. (In general: Damage to the host cells serves as the signal in cytopathic effect assays.)
On to `COc1ccc(C)cc1NC(=O)CCN1CCN(C/C=C/c2ccccc2)CC1`, for which the inhibition entry was “inactive”. The value for `Cc1ccccc1N1CC(O)(c2cccs2)[N+]2=C1CCCC2` (stereo not drawn) was 1.35%; that for `OC1(c2cccs2)CN(c2ccc(Cl)cc2)C2=[N+]1CCCS2` (stereo not drawn) was 0.66%. As for `C[N+]1=C2CCCCCN2C(O)(c2ccccc2)C1` (stereo not drawn), the inhibition entry was “inactive”. The value for `CCc1ccc(N2CC(O)(c3cccs3)[N+]3=C2SCCC3)cc1` (stereo not drawn) was 3.66%. In the case of `COc1ccc2oc(C(=O)NCC3CCCO3)c(C)c2c1` (stereo not drawn) it was 5.81%; in that of `COc1ccc(CCNC(=O)CSc2nccc(=O)[nH]2)cc1OC`, “inactive”; in that of `COc1ccccc1N/N=C(\C#N)C(=N)N1CCOCC1`, 1.39%. The value for `COc1ccc(Nc2cc(C(=O)NCCCN3CCN(C)CC3)c3ccccc3n2)cc1` was 0.57%.

With `COc1ccc(Nc2cc(C(=O)NCCCN3CCN(C)CC3)c3ccccc3n2)cc1OC`, the inhibition was 0.68%. Turning to `O=C(NCc1ccccc1Cl)C(=O)NCC(c1ccco1)N1CCOCC1` (stereo not drawn), the inhibition result is “inactive”. In the case of `Cc1c(NC(=O)CSCc2ccccc2)cccc1C(=O)O`, the inhibition was 0.57%.

Turning to `Cc1ccc(CSCC(=O)Nc2ccccc2F)cc1`, the inhibition was 1.09%. In the case of `COCCCNC(=S)NCCc1ccc(F)cc1`, the inhibition is 0.69%. The value for `COc1ccc(NCC(=O)N/N=C2\CCCC(C)C2)cc1` (stereo not drawn) was 0.09%; that for `C=CCN=c1scc(-c2ccccc2)n1/N=C/c1ccccn1` was 12%; that for `C=CCN=c1scc(-c2ccc(F)cc2)n1/N=C/c1ccccn1` was 7.98%.

Consider `CC(=O)OCC1OC(n2cc(F)c(=O)[nH]c2=O)C(OC(C)=O)C1OC(C)=O` (stereo not drawn), for which the inhibition was 5.22%. Regarding `C[C@H]1O[C@@H](n2cc(F)c(=O)[nH]c2=O)[C@H](O)[C@@H]1O`, the inhibition is 6.89%. The value for `Cc1ccnc(NC(=O)CCC(=O)N(CC(=O)NCc2ccc(F)cc2)CC2CCCO2)c1` (stereo not drawn) was 0.42%. In the case of `COc1ccccc1-c1cn[nH]c1-c1ccc(OCc2ccc(F)cc2)cc1O` it was 3.76%; in that of `OCCOCCNc1ncnc2c1c(-c1ccccc1)cn2-c1ccccc1`, 10.9%. Regarding `c1ccc(-c2cn(-c3ccccc3)c3ncnc(NCCCN4CCOCC4)c23)cc1`, the inhibition is 9.07%.

Consider `COc1ccc(NC(=O)CN2CCCCC2)cc1S(=O)(=O)N1CCCCC1`, for which the inhibition was 0.88%. With `NC(=O)CC(NC(=O)Cc1cccc2ccccc12)c1ccc(NCc2ccc(F)c(F)c2)c([N+](=O)[O-])c1` (stereo not drawn), the inhibition was 0.49%. Turning to `CNC(=O)/C(C#N)=C/c1cn(CC(=O)OC)c2ccccc12`, the inhibition was 0.69%. Take `COc1ccc(OC)c2[nH]c(C(=O)N3CCC(C(=O)O)CC3)cc12`: the inhibition is 0.69%. The value for `COc1cc2cc(C(=O)O)[nH]c2c(OC)c1OC` was 0.1%.
